# Experimental data from PubChem BioAssay (EPA / NIEHS).
# Active and inactive are the calls of the source. The calls were made as follows: active = hit-call score of the fitted dose curve at least 0.9, where 1 is the maximum; inactive = score below 0.9.
# Read-out: Matrix Metallopeptidase 1 (MMP1), MMP1 (gene 4312)
# Experiment: BSK_hDFCGF_MMP1: BioMAP Diversity Plus: hDFCGF Assay for Matrix Metallopeptidase 1 (MMP1) Biomarker Activity (AID 2283064)
# Settings: primary human foreskin fibroblasts; actives raise or lower the signal
# Protocol: BSK_hDFCGF is a cell-based, multiplexed-readout assay that uses foreskin fibroblast, a human skin primary cell, with measurements taken at 24 hours after chemical dosing in a 96-well plate.BSK_hDFCGF_MMP1 is an assay component measured in the BSK_hDFCGF assay. It measures MMP-1 antibody related to regulation of gene expression using ELISA technology.Data from the assay component BSK_hDFCGF_MMP1 was analyzed into 1 assay endpoint. This assay endpoint, BSK_hDFCGF_MMP1, was analyzed with bidirectional fitting relative to DMSO as the negative control and baseline of activity. Using a type of binding reporter, gain or loss-of-signal activity can be used to understand changes in the signaling as they relate to the gene MMP1. Furthermore, this assay endpoint can be referred to as a primary readout, because this assay has produced multiple assay endpoints where this one serves a signaling function. To generalize the intended target to other relatable targets, this assay endpoint is annotated to the protease intended target family, where the subfamily is matrix metalloproteinase.
# The levels of cell surface (or secreted, indicated by the prefix "s") biomarker endpoints were measured by ELISA. Overt cytotoxicity to cells in confluent adherent cultures (all systems other than the BT system) was assessed by measuring total protein levels using sulforhodamine B (SRB) staining in parallel cultures at the time of biomarker measurements, indicated as SRB endpoints. For proliferation assays for adherent cell types, individual cell types are cultured at sub-confluence and relative cell numbers quantified by SRB staining at time points optimized for each system (48 h: 3C and CASM3C systems; 72 h: BT and HDF3CGF systems; 96 h: SAg system). SRB was performed by staining cells with 0.1% SRB after fixation with 10% TCA and reading wells at 560 nm.Viability and proliferation of PBMC (T cells) was quantified by Alamar Blue reduction for the SAg and BT systems. For PBMC viability (referred to as PBMC Cytotoxicity within the assay endpoint names), cells were plated (75,000/well in a 96-well plate) and then chemical samples added for 1 h before addition of activators, SEB and TSST-1 (20 ng/mL final concentration each). Cells were incubated for 90 h. Then, Alamar Blue (20 uL/well) (Invitrogen, Cat DAL1100) was added for 6 h, and the plates were read with a fluorescence microplate reader at 546/580 nm (excitation/emission). For PBMC proliferation, cells were plated and activated as above but incubated for only 16 h prior to addition of Alamar Blue. Plates were read after 6 h.
Compound,outcome,AC50
CCCc1cc(=O)[nH]c(=S)[nH]1,inactive,–
CCCCCCC(=O)OCC,inactive,–
Nc1ccc(S(=O)(=O)c2ccc(N)cc2)cc1,inactive,–
Cc1ccc(C)c(O)c1C,inactive,–
Cc1nc(C)nc(N2C[C@@H](C)N(c3ccnc([C@@H](C)O)n3)[C@@H](C)C2)n1,inactive,–
CCCCCC(=O)O,inactive,–
CC1(C)CC(N=C=O)CC(C)(CN=C=O)C1 (stereo not given),inactive,–
CCCCc1ccc2c(n1)[C@@H](c1ccc(OC)cc1C[C@H](C)C(=O)O)[C@H](C(=O)O)[C@H]2c1ccc2c(c1)OCO2,inactive,–
COc1ccc(S(=O)(=O)N2C(=O)[C@@](c3ccccc3OC)(N3C[C@H](O)C[C@H]3C(=O)N(C)C)c3cc(Cl)ccc32)c(OC)c1,–,4.5 µM (active)
COc1cc(-c2nc(NC(=O)c3cc4cc(C)cc(C)c4n3CC(=O)O)sc2CCC2CCCCC2)c(OC)cc1Cl,–,0.471 µM (active)
Cc1ccc(C(C)C)c(O)c1,inactive,–
Cc1cccc(C)c1O,inactive,–
Cc1ccc(Cl)cc1,inactive,–
NS(=O)(=O)c1cc2c(cc1Cl)NCNS2(=O)=O,inactive,–
COCCOCCOC,inactive,–
Clc1cc(Cl)c(Cl)cc1Cl,inactive,–
Cc1nc(-c2ccc3c(c2)CCN(CCC2CCC(NC(=O)/C=C/c4ccc(F)cc4)CC2)CC3)no1 (stereo not given),inactive,–
CCCCCCCCCCCCCO,–,15.6 µM (active)
Cc1ccc(N(C)C)cc1,inactive,–
Oc1ccc2c(c1)OC[C@@H](N1CCC(O)(c3ccc(F)cc3)CC1)[C@H]2O,inactive,–

Compound,outcome,AC50
CCCCCCOCCO,inactive,–
O=C(N[C@@H](Cc1ccccc1)[C@@H](O)C(=O)N1C[C@@H](O)[C@@H](O)C1)c1cc2cc(Cl)ccc2[nH]1,inactive,–
O=c1c(O)c(-c2ccc(O)c(O)c2)oc2cc(O)cc(O)c12,inactive,–
Oc1ccc2ccccc2c1N=Nc1ccccc1,inactive,–
CC(=O)OCCOCCOCCOC(C)=O,inactive,–
CCNc1cccc(C)c1,inactive,–
Cc1ccc(C)c(C)c1,inactive,–
Cc1cccc([N+](=O)[O-])c1C,inactive,–
CC=Cc1ccc(O)c(OC)c1,inactive,–
Cc1ccc2ncccc2c1,inactive,–
CCCCC(CC)COC(=O)CC(C(=O)OCC(CC)CCCC)S(=O)(=O)O (stereo not given),–,25.7 µM (active)
CN[C@H]1CC[C@@H](c2ccc(Cl)c(Cl)c2)c2ccc(S(N)(=O)=O)cc21,–,32.2 µM (active)
C1CCC(SSC2CCCCC2)CC1,inactive,–
Cc1cc(NC(=O)C(=O)O)cc(C)c1Oc1ccc(O)c2c1CCC2,inactive,–
Nc1ccc2c(c1)C(=O)c1ccccc1C2=O,inactive,–
O=c1[nH]cc(F)c(=O)[nH]1,inactive,–
NC(=O)Cn1c(=O)cc(CCN2CCN(c3nccc4sccc34)CC2)c2ccc(F)cc21,inactive,–
CCc1c(C(=O)NN2CCCCC2)nn(-c2ccc(Cl)cc2Cl)c1-c1ccc(Br)cc1,–,3.03 µM (active)
CCCCCCCCCCO,inactive,–
CC(=O)C(C)=CC1C(C)=CCCC1(C)C (stereo not given),inactive,–
